± gives the standard deviation of the averaged measurements. Over roughly 25,000 sequences, “ln(normalized median fluorescence intensity)” has its median near 8.6; the highest 2% begin near 10. Many of the other results were omitted from the sample, so the highest values are more common in it than they were.
Tested on: PfAP2-EXP AP2 domain (GST-tagged)
Assay: gcPBM binding intensity (ln(normalized median fluorescence intensity)); higher = stronger DNA binding
Outline: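 After 1 h on an Agilent 4 × 180k array of primer-extended double-stranded 36-bp intergenic genomic probes and negative controls, bound GST-tagged P. falciparum DNA-binding domains were detected with Alexa488 anti-GST antibody and scanned at 488 nm. The domains had been expressed in E. coli, and binding took place in 1× PBS with 1% milk, 0.2 mg/ml BSA, 0.5% salmon testes DNA and 0.03% Triton X-100. Binding intensity is the highest Masliner-normalised natural-log median intensity across replicate spots of either probe orientation.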

Sequence | gcPBM binding intensity (ln)
TATTTTTATTTTTAAACCATATATATATATATATAT [CACACA_negctrl_site1560] | 10.3 ± 0.23
ATATTTTTTTTTTTATGTACTTATTTATAATTATTT [XGTACX_site5279] | 8.67 ± 0.37
GTATATAATTATATATGTACTAAATAAATATTTTTA [XGTACX_site6062] | 8.29 ± 0.39
ATTTATATTAAAAGTGTGCACTTTTTTTTTTTTTTT | 8.67 ± 0.042
TAGATACATAAACACACACACACATACATATATACA [CACACA_site9139] | 8.68 ± 0.6
TATTTAAAATATTAAATTTGTAAAGTTCGAGGGAAG [GTGCAC_negctrl_site337] | 8.52 ± 0.48
GTTTCCTTAATATTCACACACATATATATAATATAT [CACACA_site1856] | 8.95 ± 0.33
CAAAATATTTAAAAAAGTACTTAAAATAAATTCAAA [XGTACX_site6866] | 8.48 ± 0.38
TTTTTTAAATTTAAAGTGCATTATTATATATTTGTA | 8.65 ± 0.15
TAACATAGCAATGTTTCACACACAAGAAAAAATACA [CACACA_site8747] | 8.84 ± 0.45
TATAGGTATATATTATGTACTTATAATTATATAGAT [XGTACX_site1912] | 8.52 ± 0.35
ATAATAAAAAAAAATGCACACATATATATATATATA [CACACA_site8766] | 10.3 ± 0.34
ATTCATATATTTATTGCATGCAAAGTAAAATAAATA [TGCATGCA_site307] | 10.23 ± 0.099
AATAAAAAATATAACACAAATATGTATATATATATA [TGCATGCA_negctrl_site245] | 9.81 ± 0.34
TTATTAAATGAAAAATGTACATATAAATGATTATAT [XGTACX_site2788] | 8.51 ± 0.25
CATATAAATAAATATACATGCATACATACATATATA [TGCATGCA_site713] | 8.51 ± 0.23
AGGATATGCAGACACACACACATATAGATTTATATA [CACACA_site7100] | 8.41 ± 0.48
AGATATATTTTTTAAATTTAAAAATTATAAAATTTA [CACACA_negctrl_site533] | 8.07 ± 0.42
TATATACTCAAACACACACACACATACACAGACATA [CACACA_site5025] | 8.77 ± 0.57
AATACTATTATTATTGCACACTTATTATCCCTCGGA [CACACA_site4262] | 8.65 ± 0.28
TATATAATTATAAGAACACACATATATATATATATA [CACACA_site2472] | 10.2 ± 0.2
AATATATGTTAAAATGGTACACAATTATTATATATT [XGTACX_site6407] | 8.46 ± 0.4
AAGTTTTTTTTTAACACACACATAATAAAATAAATA [CACACA_site446] | 8.46 ± 0.31
TTTTTGTTATTATGTGTGCACATATATATATATATA | 10.3 ± 0.4
TCATATCTTTTGAGCACACATATATATATATAAAGG [CACACA_site3338] | 8.71 ± 0.34
